PAFAH1B2 FP inh = blocks human PAF acetylhydrolase 1b catalytic subunit 2; P68402; recombinant PAFAH1B2, FP-rhodamine activity probe, fluorescence polarization; inhibition, % at 3.39 µM; 1.2% of 340,000 active; AID 492953;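 active means inhibition above the mean of all tested compounds plus 3 SD, cut at about 24% in these data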;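 further: 0% = enzyme with DMSO and 100% = wells lacking PAFAH1B2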
Target sequence (P68402 whole entry, looked up): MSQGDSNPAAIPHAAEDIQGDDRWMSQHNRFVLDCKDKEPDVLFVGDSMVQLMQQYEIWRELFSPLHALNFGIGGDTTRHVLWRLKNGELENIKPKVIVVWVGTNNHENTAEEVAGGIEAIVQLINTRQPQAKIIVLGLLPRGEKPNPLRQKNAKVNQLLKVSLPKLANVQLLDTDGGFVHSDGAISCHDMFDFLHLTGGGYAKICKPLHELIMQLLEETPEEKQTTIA
Fam108B inh = Fam108B inhibition, counter-screen for RBBP9 inhibitors; recombinant Fam108B, FP-Rh probe fluorescence polarization; 0.33% of 300,000 active; inhibition, % at 9.51 µM;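 active means inhibition above the screen mean inhibition plus 3 SD, computed separately per campaign, cut at about 18% in these data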;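 further: inhibitors lower polarization as less probe binds the enzyme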
PAFAH1B3 inh = inhibitors of human PAFAH1B3. Q15102. recombinant PAFAH1B3, FP-rhodamine probe, fluorescence polarization. inhibition, % at 3.39 µM. 0.28% of 340,000 active;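 active means inhibition above the screen-wide average of all tested compounds plus 3 SD, cut at about 25% in these data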;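 further: 0% = enzyme with DMSO only and 100% = wells lacking PAFAH1B3 protein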
PAFAH2 FP inh = PAFAH2 (human) inhibition; Q99487; 0.99% of 340,000 active; recombinant PAFAH2, FP-rhodamine activity probe, fluorescence polarization; AID 492956; inhibition, % at 3.39 µM;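 active means inhibition above the mean over all tested compounds plus 3 SD, cut at about 30% in these data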;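 further: inhibitors block probe labeling of enzyme so polarization drops; 0% = enzyme with DMSO and 100% = wells lacking PAFAH2 protein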
pPAFAH inh = inhibitors of human plasma PAF acetylhydrolase (pPAFAH). Q13093. recombinant pPAFAH, FP-rhodamine probe fluorescence polarization. inhibition, % at 3.39 µM. 1.5% of 330,000 active. AID 463082;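 active means inhibition above the mean inhibition across the screen plus 3 SD, cut at about 25% in these data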;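 further: inhibitors block binding of the rhodamine activity-based probe so polarization drops; 0% = enzyme with DMSO and 100% = wells lacking pPAFAH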
Target sequence (Q13093 whole entry, looked up): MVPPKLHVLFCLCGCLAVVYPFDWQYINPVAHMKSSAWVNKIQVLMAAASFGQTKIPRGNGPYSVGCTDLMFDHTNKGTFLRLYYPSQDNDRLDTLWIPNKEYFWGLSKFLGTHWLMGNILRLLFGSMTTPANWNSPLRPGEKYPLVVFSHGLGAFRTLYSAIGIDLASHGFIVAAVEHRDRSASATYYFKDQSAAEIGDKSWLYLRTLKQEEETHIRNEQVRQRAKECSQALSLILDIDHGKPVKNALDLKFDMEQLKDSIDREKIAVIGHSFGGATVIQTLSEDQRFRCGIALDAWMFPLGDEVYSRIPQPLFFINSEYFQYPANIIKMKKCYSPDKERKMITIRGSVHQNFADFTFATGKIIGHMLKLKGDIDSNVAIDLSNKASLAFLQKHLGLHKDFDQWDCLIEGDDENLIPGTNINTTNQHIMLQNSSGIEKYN
PME-1 primary = PME-1 (human) inhibition; 0.53% of 320,000 active; Q9Y570; inhibition, % at 5.9 µM; recombinant PME-1, FP-Rh probe fluorescence polarization;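 active means inhibition above the campaign mean of all compounds plus 3 SD, cut at about 26% in these data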;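 further: competitive labeling of PME-1 active site by serine hydrolase directed probe; 0% = PME-1 with DMSO and 100% = wells lacking PME-1 enzyme; inhibitors block probe labeling so polarization falls and inhibition rises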
pPAFAH confirm = confirmation of human plasma PAF acetylhydrolase (pPAFAH) inhibitors. shares compounds with pPAFAH inh. recombinant pPAFAH, FP-Rh probe fluorescence polarization. inhibition, % at 3.39 µM. 72% of 2,300 active. AID 463230;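 active means mean inhibition of the triplicate above the hit cutoff set for the earlier primary screen, cut at about 25% in these data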;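 further: 0% = enzyme with DMSO and 100% = wells lacking pPAFAH enzyme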
An asterisk follows results filed as active; . = no result shown. Sampled rows, rich in hits. Any-hit rate of the full collection: about 2.8%.

SMILES	PAFAH1B2 FP inh	Fam108B inh	PAFAH1B3 inh	PAFAH2 FP inh	pPAFAH inh	PME-1 primary	pPAFAH confirm
O=C(CNC(=S)N(CCCN1CCOCC1)Cc1cccs1)NCCCN1CCOCC1	5.6	-2.0	3.8	4.4	1.8	-6.2	.
Cc1cc(C)cc(NC(=O)COC(=O)CCC2CCCC2)c1	-1.6	.	1.3	13.7	22.4	-4.7	.
O=C(Nc1ccc(CSc2ccccc2)cc1)c1ccco1	13.8	-5.4	3.6	-1.1	5.5	4.1	.
C=CCCC1CN(CCCC)S(=O)(=O)c2c(F)cccc2O1 (centres undefined)	8.6	.	3.2	-0.1	.	.	.
O=C(COC(=O)c1cccc(F)c1)Nc1ccc(Cl)cn1	9.9	.	-3.3	10.2	1.8	.	.
CCn1c(SCC(=O)Nc2ccc3c(c2)c2ccccc2n3CC)nnc1-c1ccco1	4.1	9.3	2.0	22.4	56.3*	9.3	41.6*
COc1ccc(C(CNc2nc(-c3cccnc3)nc3ccccc23)N(C)C)cc1 (centres undefined)	0.5	3.2	2.8	6.3	5.0	6.0	.
Cc1ccc(N2C(=O)C3ON(c4ccccc4)C(CC(C)C)C3C2=O)cc1 (centres undefined)	6.0	2.9	-0.3	4.7	9.1	-2.0	.
CCn1c2ccccc2c2cc(NC(=O)CN(C)CC(=O)Nc3ccc(N4CCOCC4)cc3)ccc21	4.8	2.3	4.4	1.1	38.2*	10.8	38.9*
Cc1cc(C)n(Cc2ccc(C(=O)N/N=C/c3ccc(-c4ccc([N+](=O)[O-])cc4)o3)o2)n1	-2.1	5.8	4.9	37.7*	52.1*	0.9	46.7*
Nc1nc(NCc2cccs2)nn1-c1ccccc1	5.5	4.8	6.5	11.3	-2.5	-9.9	.
CCCOc1ccc(C(=O)NC2CCSc3ccccc32)cc1 (centres undefined)	4.3	2.1	-0.5	-5.8	-2.4	2.3	.
CCOC(=O)c1c(C)[nH]c(C)c1S(=O)(=O)N(C)CC(=O)Nc1ccccc1	1.4	-3.5	3.7	2.0	38.4*	9.7	4.3
CCC1CCCCN1CCCNC(=O)c1ccc(CS(=O)(=O)Cc2ccc(Cl)cc2)o1 (centres undefined)	4.5	-0.8	3.9	-1.2	12.3	-5.2	.
O=C(c1ccc(-c2cccc(C(F)(F)F)c2)o1)N1CCN(c2ccccc2O)CC1	2.8	4.0	8.9	-2.6	17.5	10.4	.
O=C1c2ccccc2[C@@H]2C[C@@H](O)[C@H](Nc3cccc(Cl)n3)CCN12	1.7	.	9.3	69.0*	35.5*	.	23.1
O=c1c(O)c(-c2ccc(O)c(O)c2)oc2cc(O)cc(O)c12	28.6*	13.9	52.7*	1.4	52.8*	14.1	81.9*
CC(=O)Nc1ccc(C(=O)N2CCN(S(=O)(=O)c3ccc4c(c3)OCCCO4)CC2)cc1	5.0	.	6.9	0.9	1.3	0.9	.
COC(=O)c1[nH]c2cc(OC)ccc2c1NC(=O)CCN1CCCCC1	1.1	-1.2	-2.2	0.8	39.4*	-5.1	8.8
COC(=O)c1c(NC(=O)/C=C/C(=O)O)sc(C)c1-c1ccc(C)c(C)c1	3.2	1.9	9.3	10.2	43.7*	-1.8	28.0*
OC(CNCC1CCCO1)Cn1c2ccccc2c2ccccc21 (centres undefined)	9.3	-5.6	-5.2	0.3	2.6	-4.0	.
S=C(NCc1ccco1)N1CCN(c2ccccc2Cl)CC1	0.7	4.1	-2.5	7.2	4.5	5.8	.
CCOC(=O)c1c(-c2ccccc2)csc1NC(=O)/C(C#N)=C/c1ccc(O)c(OC)c1	8.2	5.5	20.8	13.6	40.4*	11.9	21.6
O=C(NCCc1ccccc1)/C(=C\c1ccccc1)NC(=O)c1ccco1	-1.9	0.1	0.5	7.2	18.4	-2.4	.
Cc1cccc(Cc2cnc(N3C(=N)SC(C)C3=O)s2)c1 (centres undefined)	8.0	0.5	6.3	2.3	42.6*	3.3	33.1*
SMILES	PAFAH1B2 FP inh	Fam108B inh	PAFAH1B3 inh	PAFAH2 FP inh	pPAFAH inh	PME-1 primary	pPAFAH confirm
O=S(=O)(Nc1ccc2c(c1)nc1n2CCN(Cc2ccccc2)C1)c1ccc(Cl)cc1	32.8*	-5.5	-3.1	4.2	38.4*	-12.5	7.0
COC(=O)/C(=C/Nc1ccc(O)cc1)[N+](=O)[O-]	5.3	-3.1	5.2	-5.6	37.4*	15.7	1.6
O=[N+]([O-])c1cc(C(F)(F)F)cc([N+](=O)[O-])c1NN=C1CCCCC1	9.5	7.2	6.2	6.8	34.9*	6.1	3.1
CC(C)(C)S(=O)(=O)/C(C#N)=N/Nc1ccc(Cl)cc1	5.8	0.9	9.6	2.5	34.7*	0.2	37.2*
Cc1ccc(NS(=O)(=O)c2cccc(C(=O)NCC3(N(C)C)CCCCC3)c2)cc1	8.3	-3.6	10.6	5.8	60.0*	6.8	53.4*
CC(C)(C)OC(=O)NCCCC[C@H](NC(=O)c1[nH]cnc1C(=O)Nc1ccccc1)C(=O)OC(C)(C)C	0.6	-16.9	-3.0	-4.5	12.1	-15.1	.
CN(CC1CCOCC1)C(=O)CC1C(=O)NCCN1Cc1ccccc1F (centres undefined)	6.4	-3.6	1.6	3.3	1.6	-2.7	.
Nc1ncnc2oc(-c3ccco3)c(-c3ccco3)c12	21.2	16.0	37.1*	49.6*	42.2*	3.3	9.4
CCN(CC)C(=O)c1ccc2c(=O)n(Cc3cccc(Br)c3)c(=S)[nH]c2c1	.	-4.1	.	.	3.8	2.2	.
CCn1c(SCc2nc3sc(C(=O)O)c(C)c3c(=O)[nH]2)nc2ccccc21	11.9	4.9	43.4*	15.7	48.2*	11.9	47.2*
CN(C)C(CNC(=O)c1ccc(NC(=O)CC#N)cc1)c1ccccc1 (centres undefined)	1.1	-4.1	1.9	-10.7	2.5	-5.8	.
NS(=O)(=O)c1ccc(-c2ccc(/C=N/Nc3ccc(C(=O)O)cc3)o2)cc1	7.8	5.4	4.5	2.9	21.4	-12.3	.
Cc1ccccc1C(=O)Nc1nnc(SCC(=O)NCc2ccco2)s1	0.5	-0.8	5.6	2.6	1.0	5.3	.
O=S(=O)(Nc1ccc2c(c1)nc1n2CCN(Cc2ccccc2)C1)c1ccc(F)cc1	6.2	-5.0	3.2	-3.4	35.5*	-19.1	12.4
CCOc1ccc(S(=O)(=O)Nc2cccc(C(=O)NCC(c3ccco3)N3CCCC3)c2)cc1 (centres undefined)	5.3	.	8.9	1.9	1.4	0.3	.
CC(C)c1cccc(-c2ccc3c(c2)S(=O)(=O)c2cccc(C(=O)NCc4ccccc4)c2C3=O)c1	-0.3	.	-3.6	-7.3	-1.0	.	.
Oc1ccc(/C=N/Nc2cc(N3CCCC3)nc(N3CCCC3)n2)cc1O	-2.4	6.4	19.6	9.5	55.8*	5.7	28.3*
